Structures are written as SMILES. Records with an inconclusive call do not appear. Calls of active or inactive are those of the source. Calls come from the whole dose curve.
Potency is the fitted concentration of half-maximal effect.

The nature of this test: qHTS assay to identify small molecule agonists of the AP-1 signaling pathway - cell viability counter screen (AID 1159525). Note: nearly all actives have a fitted effect of over 55% in size. Particulars: ME-180 (cervical carcinoma) AP-1-bla cells viability, ATP luminescence, 5 h; series mostly up to 76.8 µM; viability change, negative = cytotoxic: at the top concentration. An excerpt: National Center for Advancing Translational Sciences [NCATS]
NIH Chemical Genomics Center [NCGC]
U.S. Environmental Protection Agency [EPA]
National Institutes of Environmental Health Sciences [NIEHS]
National Toxicology Program [NTP]
U.S. Food and Drug Administration [FDA]
Activator protein-1 (AP-1), a transcription factor, plays an important role in tumor genesis by regulating genes involved in cell proliferation, differentiation, apoptosis, and angiogenesis. AP-1 activity is induced by a complex network of signaling pathways that involves extracellular signals, such as growth factors. The AP-1 protein complex formed from c-Fos and c-Jun binding to the AP-1 response element results in transcriptional activation of genes containing such elements within their promoter.
Low molecular weight molecules have been discovered and developed to modulate various components of these signaling pathways, for example, MAP kinase inhibitors. However, many points of pathway modulation remain untested due to the lack of chemical probes making this signaling locus of general interest.
Using a beta-lactamase reporter-gene under control of the AP-1 response element, a cell-based assay [CellSensor(TM) AP-1-bla ME-180 developed by Invitrogen Corp.] was used to measure EGF-induced signaling. The Tox21 10K library compounds were measured for their ability to positively modulate the action of EC50 EGF on reporter gene activity. Compounds were screened in a 15-pt titration series in 1536-well format. The cytotoxicity of the Tox21 compound library against this cell line was tested in parallel by measuring the intra cellular ATP content in the same wells.
Tox21 Assay Protocol Summary:
2500 cells/5uL in Opti-MEM medium containing 0.5% dialyzed FBS, 0.1 mM NEAA, 1 mM sodium pyruvate and 10 mM HEPES was dispensed into 1536-well black wall/clear bottom plates using a Multidrop dispenser and cells were cultured at 37 degrees Celsius overnight. Next day 23 nL of compounds dissolved in DMSO, positive controls or DMSO were delivered to each well using a pin tool. The plates were incubated at 37 degrees Celsius for 5 hours. 1 uL of LiveBLAzerTM B/G FRET substrate (Solution A+B+C+D) was added to each well using a Flying Reagent Dispenser. After incubated at room temperature for 2.5 hours the plates were measured on an EnVision plate reader at Excitation 405nm, Emission1=460nm and Emission 2=530nm. The %Activity was determined from the ratio of 460nm/530nm.
After the plates were read for Beta-Lactamase assay on Envision; 3 ul Cell Titer Glo (Promega) was added to measure the cytotoxicity and the plates were then incubated at RT in dark for 30 min. The luminescence was read on ViewLux (Perkin Elmer, Shelton, CT) using 6 sec exposure. ViewLux data was expressed as relative luminescence units.
For primary data analysis, raw plate reads for each titration point were first normalized relative to […] EGF control (100%) and DMSO only wells (basal, 0%).
For primary data analysis for viability assay, raw plate reads for each titration point were first normalized Tetra n-octyl ammonium bromide control (-100%) and DMSO (control, 100%).
Background: In qHTS, concentration-response curves come from the screen itself.
As to `CCCCN(CCCC)C(C(N)=O)c1ccc(OC)cc1` (stereo not given), the “viability change, negative = cytotoxic” value was 7.05% [at 35.3 µM] (inactive).
Still for that read-out and setting: in the case of `O=C1c2ccccc2C(=O)c2c(O)c(O)cc(O)c21` it was -8.25% (inactive); in that of `O[C@@H]1CO[C@H]2[C@@H]1OC[C@@H]2O`, 1.76% [at 35.3 µM] (inactive).
On the same count and under the same terms, in the case of `CC(C)=CCC/C(C)=C/CC/C(C)=C/CCC(=O)OC/C=C(\C)CCC=C(C)C` it was 1.56% [at 35.3 µM] (inactive); in that of `CN1C(=O)OC(C)(C)C1=O`, -10.3% (inactive).
On to `C[C@@]12CCC[C@H]1[C@@H]1CC[C@H]3C[C@@H](O)CC[C@]3(C)[C@H]1CC2`, for which the “viability change, negative = cytotoxic” value is 0.736% [at 35.3 µM] (inactive).
On to `CC(CCC(=O)O)C(=O)O` (stereo not given), for which the “viability change, negative = cytotoxic” value was 2.3% (inactive).
Regarding `CN1CC(=O)N2[C@H](c3ccc4c(c3)OCO4)c3[nH]c4ccccc4c3C[C@@H]2C1=O`, the “viability change, negative = cytotoxic” value was 0.773% [at 35.3 µM] (inactive).
With `O=C1C(=O)c2ccccc2C(O)=C1C1CCC(c2ccc(Cl)cc2)CC1` (stereo not given), the “viability change, negative = cytotoxic” value is -7.48% [at 35.3 µM] (inactive).
The same measure, in the same setting: in the case of `CC1(CN2CCC(n3c(=O)[nH]c4ccccc43)CC2)OCc2ccccc2-n2cccc21` (stereo not given) it was -17.1% [at 35.3 µM] (inactive); in that of `CC1(C)S[C@@H]2[C@H](NC(=O)C(c3ccccc3)S(=O)(=O)O)C(=O)N2[C@H]1C(=O)O` (stereo not given in full), 1.1% [at 35.3 µM] (inactive).
As for `CC1=Nc2ccc3ccccc3c2C1(C)C`, the “viability change, negative = cytotoxic” value is -0.467% (inactive).
Same read-out and setting: in the case of `Brc1cc(Br)c(Oc2cc(Br)c(Br)cc2Br)cc1Br` it was -5.3% [at 35.3 µM] (inactive); in that of `O=C(CCCN1CC=C(n2c(=O)[nH]c3ccccc32)CC1)c1ccc(F)cc1`, -19.9% [at 35.3 µM] (inactive).
`CCCCC(CC)COP(=O)(O)O` (stereo not given): the “viability change, negative = cytotoxic” value was -12.6% (inactive).
Take `CC(C)c1nc(CN(C)C(=O)N[C@H](C(=O)N[C@@H](Cc2ccccc2)C[C@H](O)[C@H](Cc2ccccc2)NC(=O)OCc2cncs2)C(C)C)cs1`: the Potency was 19 µM (active).
For `Cc1ccc(CO)cc1`, the “viability change, negative = cytotoxic” value is 1.04% (inactive).
Still for that read-out and setting: as for `CC(C)C(O)(c1ccc(OC(F)(F)F)cc1)c1cncnc1` (stereo not given), the figure is 0.324% (inactive).
For the molecule `C=CC(=O)OCC1CC2CC1C1CCC(COC(=O)C=C)C21` (stereo not given), the “viability change, negative = cytotoxic” value was -3.59% (inactive).
Still for that read-out and setting: as for `Cc1cccc(N(C)C(=S)Oc2ccc3c(c2)CCC3)c1`, the figure is -1.48% [at 35.3 µM] (inactive); as for `Cc1cc(O)c(C)c(C)c1O`, 6.53% [at 35.3 µM] (inactive).
Same read-out and setting: in the case of `CNC(=O)c1cnn(-c2nc(N)c3ncn([C@@H]4O[C@H](CO)[C@@H](O)[C@H]4O)c3n2)c1` it was -8.43% [at 35.3 µM] (inactive).
As for `Cc1cccc(O)c1N`, the Potency was 44.1 µM (active).
Regarding `O=c1[nH]c2ccc(Cl)cc2o1`, the “viability change, negative = cytotoxic” value was -1.91% (inactive).
The same measure, in the same setting: as for `CC(=O)[C@H]1[C@H](C#N)C[C@H]2[C@@H]3CC=C4C[C@@H](O)CC[C@]4(C)[C@H]3CC[C@@]21C`, the figure is 0.728% [at 35.3 µM] (inactive).
The same measure, in the same setting: in the case of `O=Cc1c2ccccc2c(Cl)c2ccccc12` it was 1.36% [at 35.3 µM] (inactive).
Same read-out and setting: in the case of `C/C=C\C/C=C/CCCCCCCCOC(C)=O` it was 1.31% (inactive); in that of `O=C1c2ccccc2C(=O)N1CCc1noc(-c2ccc(CN3CCCCCC3)s2)n1`, -6.97% (inactive).
Consider `Cc1cscn1`, for which the “viability change, negative = cytotoxic” value is -0.0502% (inactive).
On the same count and under the same terms, in the case of `NCCNCCO` it was -0.831% (inactive); in that of `CC(O)c1ccccc1` (stereo not given), -9.17% (inactive).
Take `CCOC(=O)C1=C(C)NC(C)=C(C(=O)OC)C1c1cccc(Cl)c1Cl` (stereo not given): the “viability change, negative = cytotoxic” value was -10.3% [at 35.3 µM] (inactive).
On the same count and under the same terms, as for `C[C@H]1C[C@H](O)c2ccsc2S1(=O)=O`, the figure is 5.04% [at 35.3 µM] (inactive); as for `CN(C)CCC=C1c2ccccc2C=Cc2ccccc21`, 0.0856% [at 35.3 µM] (inactive); as for `Cc1cc(C)cc(N)c1`, 2.34% (inactive).
Same read-out and setting: in the case of `CCC1(CO)COCOC1` it was 8.84% (inactive); in that of `CC(C)C=O`, 0.49% (inactive).
For `CN1C(C(=O)Nc2ccccn2)=C(O)c2sccc2S1(=O)=O`, the “viability change, negative = cytotoxic” value is 8.4% [at 35.3 µM] (inactive).
For the molecule `CCCCCCNC(=O)n1cc(F)c(=O)[nH]c1=O`, the “viability change, negative = cytotoxic” value was 1.76% [at 35.3 µM] (inactive).
Take `COc1cc(Nc2c(C#N)cnc3cc(OCCCN4CCN(C)CC4)c(OC)cc23)c(Cl)cc1Cl`: the “viability change, negative = cytotoxic” value is -15.8% [at 35.3 µM] (inactive).

Source of the values: PubChem BioAssay (Tox21).
